A selection: hits, their analogues and other compounds. The true share with any hit is near 1.3%.
HTT promoter inh: inhibitors of huntingtin promoter activity; HEK293 HTT promoter firefly luciferase reporter, 24 h; Potency, µM (series often up to 57.5 µM), for inactives: top-dose activity change, negative = inhibition, most hits filed as inhibitors; 0.93% of 48,000 active; AID 1508623; also: nearly all actives have a fitted effect of over 50% in size
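Firefly luciferase readout (Dual-Glo, 10 min RT) after 24 h, 37 °C compound exposure (final up to 57.5 uM) of HEK293 reporter cells cultured 24 h beforehand; PTC124 at 50 uM final as control inhibitor; activity scaled vehicle 0%, zero RLU -100%.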
HTT-AS act: activators of huntingtin-antisense promoter activity. HEK293 HTT-AS promoter firefly luciferase reporter, 24 h; response scale: percent change from vehicle, -100% = no light. AID 1508624. 0.24% of 48,000 active. Potency, µM (series often up to 57.5 µM), for inactives: at the top dose activity change, positive = activation, hits mostly activators; also: nearly all actives have a fitted effect of over 55% in size
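Luminescence was read after Dual-Glo reagent and a 10 min room-temperature incubation. Values were normalized to vehicle (0% activity) and zero RLU (-100% activity). Reporter HEK293 cells had been exposed to compounds (up to 57.5 uM final) for 24 h.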
FH mod: Identification of activators of human fumarate hydratase by quantitative high-throughput screening. Fumarate hydratase, mitochondrial (Homo sapiens), P07954. 0.22% of 54,000 active. FH coupled MDH/diaphorase resazurin fluorescence, 15 min. Potency, µM (titrated, usually from 79.9 µM), inactives show at the top dose activity change, negative = inhibition, usual class: inhibitors; also: % is scaled to controls: 0 for no effect and ±100 for the full control effect; the screen sought activators but most active calls are inhibition curves; nearly all actives have a fitted effect of over 45% in size
Target sequence (P07954 whole entry, looked up): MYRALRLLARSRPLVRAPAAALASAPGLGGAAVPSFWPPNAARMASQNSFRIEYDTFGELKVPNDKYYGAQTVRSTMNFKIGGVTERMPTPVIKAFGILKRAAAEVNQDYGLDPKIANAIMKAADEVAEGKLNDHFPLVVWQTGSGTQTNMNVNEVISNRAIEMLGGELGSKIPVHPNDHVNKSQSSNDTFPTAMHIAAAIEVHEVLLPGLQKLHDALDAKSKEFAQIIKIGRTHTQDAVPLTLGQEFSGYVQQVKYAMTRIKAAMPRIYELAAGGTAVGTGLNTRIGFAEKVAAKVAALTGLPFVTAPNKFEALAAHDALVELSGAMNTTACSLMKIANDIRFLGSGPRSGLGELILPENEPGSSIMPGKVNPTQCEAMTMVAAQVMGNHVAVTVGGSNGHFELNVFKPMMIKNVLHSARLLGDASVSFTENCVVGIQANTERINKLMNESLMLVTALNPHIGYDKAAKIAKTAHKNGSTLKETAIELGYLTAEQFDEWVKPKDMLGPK
An asterisk follows results filed as active; [ ] = another dose, or the depositor's remark. Calls follow the shape of the dose curve; as a rule, active = well fitted curve in the direction sought with a large enough effect; inconclusive = small, poorly fitted or top-dose-only effect, or another doubt; inactive = no such curve, though single readings can be large; an effect the other way counts as inactive or inconclusive. Potency is read from the fitted curve at half-maximal effect.

What do the screens show for `CNC(=O)COC(=O)NCCC1CCN(c2cccc(C)n2)CC1`?
FH mod: 0.1%

How did Cc1ccc(C)c(NC(=O)CSc2nnc3[nH]c(=O)cc(-c4ccccc4)n23)c1 do in these assays?
HTT promoter inh: 18.9%; HTT-AS act: inconclusive; FH mod: -15.1%

How did Cc1cc(C)c(NC(=O)CN(C)S(=O)(=O)c2ccc3c(c2)CCC(=O)N3)c(C)c1 do in these assays?
HTT promoter inh: -5.9%; HTT-AS act: -0.4%; FH mod: -7.4%

Results for COc1ccc2c(c1O)OC(C)(C)c1c-2ccc2c1C(=O)N(c1ccc(C(=O)c3ccccc3)cc1)C2=O ?
FH mod: -7.7%

What do the screens show for `C/C=C(\C)C(=O)OC[C@H]1O[C@@H](O[C@H]2[C@@H](O[C@H]3O[C@H](COC(=O)/C(C)=C/C)[C@@H](O)[C@H](O)[C@H]3O[C@@H]3O[C@H](CO)[C@@H](O)[C@H](OC(=O)/C(C)=C/C)[C@H]3O)O[C@H](COC(=O)/C(C)=C/C)[C@@H](O)[C@@H]2O)[C@H](O)[C@@H](O)[C@@H]1O`?
FH mod: 7.2%[20.6 µM]

What do the screens show for `C[C@@H]1O[C@@H](O[C@@H]2[C@@H](O)[C@H](O[C@H]3[C@H](O[C@H]4CC[C@@]5(C)C(CC[C@]6(C)C5CC=C5[C@@H]7CC(C)(C)CC[C@]7(C(=O)O[C@@H]7O[C@H](CO)[C@@H](O)[C@H](O)[C@H]7O[C@@H]7O[C@@H](C)[C@H](O[C@@H]8O[C@@H](C)[C@H](O)[C@@H](O)[C@H]8O)[C@@H](O)[C@H]7O)CC[C@]56C)[C@@]4(C)CO)O[C@H](C(=O)O)[C@@H](O)[C@@H]3O)O[C@H](CO)[C@H]2O)[C@H](O)[C@H](O)[C@H]1O` (stereo partly specified)?
FH mod: 1.8%[13.5 µM]

Results for Cc1ccc(NS(=O)(=O)c2ccc3c(c2)CCCN3C(=O)C2CCC2)cc1Cl ?
HTT promoter inh: 22.4µM*; HTT-AS act: -28.3%; FH mod: inconclusive

What do the screens show for `COc1ccccc1N1CCN(C(=O)c2cn(CC(C)C)c(=O)c3c2c2ccccc2n3C)CC1`?
HTT promoter inh: inconclusive; HTT-AS act: -29.9%; FH mod: -13.6%

How did Nc1nonc1-c1nc2cnccc2n1C1CC1 do in these assays?
FH mod: 10.3%

Results for Cc1ccccc1N1CCN(S(=O)(=O)C[C@]23CC[C@H](C[C@@H]2NC(=O)[C@@H](N)CCS(C)(=O)=O)C3(C)C)CC1 ?
FH mod: 23.6%

What do the screens show for `CCc1ccc(C2=C(C)C(N3CCC(C(=O)Nc4cccc(OC)c4)CC3)=NS2(=O)=O)cc1`?
HTT promoter inh: -31.8%; HTT-AS act: -22.5%; FH mod: 1.7%

How did O=C1c2ccccc2-c2nc3nnnn3nc21 (tested in a mixture with another compound) do in these assays?
FH mod: 0.891µM*

Results for CC[C@H]1OC(=O)[C@H](C)C(O[C@H]2C[C@@](C)(OC)[C@@H](O)[C@H](C)O2)[C@H](C)[C@@H](OC2O[C@H](C)C[C@H](N(C)C)[C@H]2O)[C@](C)(O)C[C@@H](C)CN(C)[C@H](C)[C@@H](O)[C@]1(C)O (stereo partly specified) ?
FH mod: -24.2%[53.3 µM]

What do the screens show for `Cc1cc(NC(=O)CN(C)S(=O)(=O)c2ccc3c(c2)CCCC(=O)N3)ccc1Br`?
HTT promoter inh: 25.1µM*; HTT-AS act: -49.7%; FH mod: -13.7%

Results for Cc1ccc(NC(=O)c2ccc(F)c(S(=O)(=O)NCCc3ccccc3)c2)cc1F ?
HTT promoter inh: 28.2µM*; HTT-AS act: -39.2%; FH mod: inconclusive

Results for COc1ccc(C(=O)Nc2ccc(-c3nc4ccccc4s3)cc2C)cc1Cl ?
HTT promoter inh: 56.8%; HTT-AS act: 1µM*; FH mod: 4.7%

What do the screens show for `Cc1cn(C2OC(CO)C(O)C2F)c(=O)[nH]c1=O` (stereo unspecified)?
FH mod: 10.0%

How did NC(=O)Nc1cc(-c2ccc(CN3CCOCC3)cc2)sc1C(N)=O do in these assays?
HTT promoter inh: 24.1%; HTT-AS act: 21.7µM*; FH mod: -0.4%[53.3 µM]

Results for Cc1ccc(NS(=O)(=O)c2ccc3c(c2)C(C(C)C)C(=O)N3)cc1C (stereo unspecified) ?
HTT promoter inh: -27.4%; HTT-AS act: -5.3%; FH mod: -28.3%

How did C=C1CC[C@@H]2[C@](C)(CC[C@H](O)[C@@]2(C)CCC=C(C)C)[C@@H]1Cc1c[nH]c2ccccc12 do in these assays?
FH mod: 1.8%[53.3 µM]

How did CNC(=O)c1ccc(-c2cnc3cnc(C(=O)N(C)c4ccc(Cl)cc4)cn23)cc1 do in these assays?
FH mod: 0.6%

How did OC/C=C/c1ccc(O[C@@H]2O[C@H](CO)[C@@H](O)[C@H](O)[C@H]2O)cc1 do in these assays?
FH mod: -0.3%[53.3 µM]

Results for CCc1nn2c(=O)cc(COC(=O)c3ccccc3)nc2s1 ?
HTT promoter inh: 43.1%; HTT-AS act: 3.98µM*; FH mod: -4.6%

Results for CC(C)C(O)(CO)CCO[C@@H]1O[C@H](CO[C@H]2OC[C@](O)(CO)[C@H]2O)[C@@H](O)[C@H](O)[C@H]1O (stereo partly specified) ?
FH mod: 1.6%[53.3 µM]

Results for CCOC(=O)c1c(C)oc2ccc(N(C(C)=O)S(=O)(=O)c3c(C)cc(C)cc3C)cc12 ?
HTT promoter inh: -23.5%; HTT-AS act: -14.9%; FH mod: -19.3%

Results for CC(C)(C)c1cc(C(C)(C)C)c2oc(=O)c(-c3nc4ccc(C(=O)O)cc4[nH]3)cc2c1 ?
HTT promoter inh: inconclusive; HTT-AS act: -23.9%; FH mod: 28.2µM*

What do the screens show for `COc1ccc(-c2noc(-c3cccnc3NCc3ccco3)n2)cc1`?
HTT promoter inh: 69.6%; HTT-AS act: 11.2µM*; FH mod: -29.1%

What do the screens show for `COc1ccc(CNC(=O)C(=O)NCC(c2cccnc2)N2CCN(c3ccccc3F)CC2)cc1` (stereo unspecified)?
HTT promoter inh: 12.6µM*; HTT-AS act: -47.9%; FH mod: -26.4%

How did COc1cc(O)c2c(c1)C1OC1C[C@H](O)[C@H](O)C(=O)/C=C\C[C@H](C)OC2=O (stereo partly specified) do in these assays?
FH mod: 7.7%

Results for O=C(Nc1cccnn1)N1CCN(c2nccc(-c3ccc(F)c(F)c3)n2)CC1 ?
FH mod: 1.5%[162 µM]

What do the screens show for `COc1ccc(C2C(C(=O)O)C(C(=O)O)C2c2ccc(OC)cc2O[C@@H]2O[C@H](CO)[C@@H](O)[C@H](O)[C@H]2O)c(O[C@@H]2O[C@H](CO)[C@@H](O)[C@H](O)[C@H]2O)c1` (stereo partly specified)?
FH mod: -9.6%[20.6 µM]

Results for Clc1cccc(-n2ncc3c(NC4CCCCC4)ncnc32)c1 ?
HTT promoter inh: -27.1%; HTT-AS act: inconclusive; FH mod: inconclusive

What do the screens show for `Cc1ccc(-n2c(-c3ccco3)nc3c(cnn3-c3ccc(C)cc3)c2=O)cc1`?
HTT promoter inh: -19.3%; HTT-AS act: -25.8%; FH mod: -13.1%

What do the screens show for `O=S(=O)(/N=C/c1c(O)ccc2ccccc12)c1cccs1`?
FH mod: 15.8µM*

Results for Cc1cc2ccccc2n1-c1ccc(C(=O)N2CCC(C(=O)NCc3ccc(Cl)cc3)CC2)s1 ?
HTT promoter inh: 14.1µM*; HTT-AS act: -39.4%; FH mod: -27.3%

What do the screens show for `Cc1ccccc1NC(=O)c1ccc2[nH]c(C)c(C)c2c1`?
HTT promoter inh: 72.8%; HTT-AS act: inconclusive; FH mod: 2.7%

What do the screens show for `O=C(Cc1ccccc1)Nc1cccc(-c2cn3cccnc3n2)c1`?
HTT promoter inh: 53.4%; HTT-AS act: 11.2µM*; FH mod: -1.4%

What do the screens show for `Cc1nc(Nc2cnn(C3CCNCC3)c2)nc2c1N(C)C(=O)c1cc3ccccc3cc1N2C`?
FH mod: -1.0%

Assay outcomes from PubChem BioAssay.
